Data reported in the supplement of paper PMC6853941.
Unmarked numbers belong to inactive results.

System: MCF10A
Test: perturbation Mahalanobis distance of morphological profile vs DMSO controls (Mahalanobis distance (SD units)); higher = stronger morphological change, active = 7 or more
Settings: 72 h
Method: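 MCF10A cells were seeded onto drugs dispensed acoustically into 384-well plates, using one dose per drug chosen from its human peak plasma concentration, and incubated for 72 h at 37 °C. Cells were stained for DNA, tubulin and mitochondria and imaged; 78 CellProfiler features were extracted, plate-normalised and compared with DMSO wells.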

[1] = screen batch: Batch1_Mahalanobis_Distance
[2] = screen batch: Batch2_Mahalanobis_Distance

| SMILES | perturbation Mahalanobis distance [1] | perturbation Mahalanobis distance [2] |
| --- | --- | --- |
| CCN(CC)C(=O)N1CCN(C)CC1 [Diethylcarbamazine] (6.3 µM) | 2.96 | 2.16 |
| CC12CC3CC(C)(C1)CC(N)(C3)C2 [Memantine] (1.3 µM) | 4.28 | 3.3 |
| CC(=O)O.C[C@H](N)C(=O)O.NCCCC[C@H](N)C(=O)O.N[C@@H](CCC(=O)O)C(=O)O.N[C@@H](Cc1ccc(O)cc1)C(=O)O [Glatiramer Acetate] (50 µM) | 2.19 | 2.3 |
| CC1(C)C[C@@H]1C(=O)N/C(=C\CCCCSC[C@H](N)C(=O)O)C(=O)O [Cilastatin] (153.4 µM) | 3.43 | 3.46 |
| C[C@@H]1CCC2[C@@H](C)[C@@H](O)O[C@@H]3OC4(C)CC[C@@H]1[C@@]23OO4 (some centres undefined) [Dihydroartemisinin] (13.2 µM) | 10.7 (active) | 16.7 (active) |
| OCCN1C[C@H](O)[C@@H](O)[C@H](O)[C@H]1CO [Miglitol] (45.4 µM) | 1.78 | 2.1 |
| CC1CNc2c(cccc2S(=O)(=O)N[C@@H](CCCN=C(N)N)C(=O)N2CC[C@@H](C)C[C@@H]2C(=O)O)C1 (some centres undefined) [Argatroban] (6.9 µM) | 3.61 | 2.75 |
| CN1C(CCl)Nc2cc(Cl)c(S(N)(=O)=O)cc2S1(=O)=O (centres undefined) [Methyclothiazide] (0.5 µM) | 2.69 | 2.45 |
| O=c1n(CCCN2CCN(c3cccc(Cl)c3)CC2)nc2ccccn12 [Trazodone] (21.5 µM) | 2.62 | 3.12 |
| Cc1nnc(C(=O)NC(C)(C)C2=N/C(=C(\O)NCc3ccc(F)cc3)C(=O)C(=O)N2C)o1 [Raltegravir] (22.5 µM) | 6.75 | 4.95 |
| O=C(O)[C@H]1OC(Oc2ccc([C@@H]3[C@@H](CC[C@@H](O)c4ccc(F)cc4)C(=O)N3c3ccc(F)cc3)cc2)[C@H](O)[C@@H](O)[C@@H]1O (some centres undefined) [Ezetimibe Glucuronide] (47 µM) | 2.38 | 2.09 |
| CC12CCC(=O)C=C1C=CC1C2CCC2(C)C1CCC21CCC(=O)O1 (centres undefined) [Canrenone] (3 µM) | 3.06 | 3.02 |
| O=C(CCCCCCC(=O)Nc1ccccc1)NO [Vorinostat] (9.8 µM) | 11 (active) | 18.4 (active) |
| CC(C)C(=O)Nc1ccc([N+](=O)[O-])c(C(F)(F)F)c1 [Flutamide] (27.2 µM) | 4.39 | 6.63 |
| CN(C)[C@@H]1C(O)=C(C(N)=O)C(=O)[C@@]2(O)C(O)=C3C(=O)c4c(O)cccc4[C@@](C)(O)[C@H]3C[C@@H]12 [Tetracycline] (45 µM) | 4.19 | 2.42 |
| CCN(CC)C(=S)SSC(=S)N(CC)CC [Disulfiram] (6.7 µM) | 2.16 | 3 |
| O=C1C(=O)c2ccccc2C(O)=C1C1CCC(c2ccc(Cl)cc2)CC1 (centres undefined) [Atovaquone] (37.9 µM) | 3.34 | 1.78 |
| CCCc1nn(C)c2c(=O)[nH]c(-c3cc(S(=O)(=O)N4CCN(C)CC4)ccc3OCC)nc12 [Sildenafil] (0.53 µM) | 3.27 | 4.22 |
| O=C(O)c1cnccn1 [Pyrazinoic Acid] (604.4 µM) | 2.79 | 2.79 |

| SMILES | perturbation Mahalanobis distance [1] | perturbation Mahalanobis distance [2] |
| --- | --- | --- |
| Cc1cn[nH]c1 [Fomepizole] (299.6 µM) | 2.14 | 3.81 |
| CCCCC(F)(F)[C@@]1(O)CC[C@H]2[C@@H](CC(=O)[C@@H]2CCCCCCC(=O)O)O1 [Lubiprostone] (64 µM) | 2.4 | 2.48 |
| Nc1nnc(-c2cccc(Cl)c2Cl)c(N)n1 [Lamotrigine] (54.6 µM) | 2.15 | 2.9 |
| C[C@]12C=CC(=O)N[C@@H]1CC[C@@H]1[C@@H]2CC[C@]2(C)[C@@H](C(=O)Nc3cc(C(F)(F)F)ccc3C(F)(F)F)CC[C@@H]12 [Dutasteride] (12 µM) | 2.35 | 2.96 |
| CCOC(=O)C1=C[C@@H](OC(CC)CC)[C@H](NC(C)=O)[C@@H](N)C1 [Oseltamivir] (1 µM) | 2.31 | 1.77 |
| CCN(CC)C(=S)S [Sodium Diethyldithiocarbamate Trihydrate] (10 µM) | 3.67 | 3.24 |
| CCC(C)n1ncn(-c2ccc(N3CCN(c4ccc(OC[C@H]5CO[C@](Cn6cncn6)(c6ccc(Cl)cc6Cl)O5)cc4)CC3)cc2)c1=O (some centres undefined) [Itraconazole] (14.2 µM) | 2.19 | 2.7 |
| CO[C@H]1O[C@@H]2O[C@@]3(C)CC[C@H]4[C@H](C)CC[C@@H]([C@H]1C)[C@@]24OO3 [Artemether] (3.9 µM) | 1.96 | 2.48 |
| CCCCN1C[C@H](O)[C@@H](O)[C@H](O)[C@H]1CO [Miglustat] (92.6 µM) | 2.56 | 3.14 |
| CC1(C)O[C@@H]2[C@@H](CO[C@@]3(COS(N)(=O)=O)OC(C)(C)O[C@@H]23)O1 [Topiramate] (76.6 µM) | 2.96 | 3.08 |
| NS(=O)(=O)c1cc(Cl)c(Cl)c(S(N)(=O)=O)c1 [Dichlorphenamide] (214.8 µM) | 2.6 | 4.41 |
| O=C1c2c(O)ccc(O)c2C(=O)c2c(NCCNCCO)ccc(NCCNCCO)c21 [Mitoxantrone] (3.4 µM) | 9.47 (active) | 16.4 (active) |
| CCN(CC)Cc1cc(Nc2ccnc3cc(Cl)ccc23)ccc1O [Amodiaquine] (0.7 µM) | 2.08 | 2.97 |
| NN1CCOC1=O [3-Amino-2-Oxazolidinone] (49 µM) | 2.59 | 2.76 |
| S=c1nc[nH]c2nc[nH]c12 [6-Mercaptopurine] (9.9 µM) | 2.97 | 8.34 (active) |
| COC(=O)Nc1nc2ccc(C(=O)c3ccccc3)cc2[nH]1 [Mebendazole] (1.7 µM) | 5.89 | 3.69 |
| CCOC(=O)c1ncn2c1CN(C)C(=O)c1cc(F)ccc1-2 [Flumazenil] (1.6 µM) | 4.28 | 3.54 |
| O=C(C1CCCCC1)N1CC(=O)N2CCc3ccccc3C2C1 (centres undefined) [Praziquantel] (3.2 µM) | 3.15 | 3.64 |
